# According to PubChem BioAssay (NCI):
# This is part of a sample that, as a whole, favours compounds with a hit. Of some 83,000 tested, about 20% had one in any assay.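 How to read the values: 0–100, growth inhibition (40 = 60% inhibited); 0, no net growth; -100 to 0, cell death (-40 = 40% of starting cells died; -100 = all dead).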 Values without a mark were called inactive. Activity calls are given as the source filed them. The calls were made as follows: active = growth percent below 10; inactive = the rest.
# Key:
# Assay in all cases: NCI-60 one-dose screen, 48 h (100 = growth as untreated, 0 = no growth, -100 = all killed)
# Conditions in all cases: 10 µM unless noted
# [1] = test system: T-47D breast
# [2] = test system: BT-549 breast
# [3] = test system: MDA-MB-435 melanoma
# [4] = test system: SW-620 colon
# [5] = test system: MCF7 breast
# [6] = test system: HCC-2998 colon
# [7] = test system: KM12 colon
# [8] = test system: HCT-116 colon
SMILES,growth [1],growth [2],growth [3],growth [4],growth [5],growth [6],growth [7],growth [8]
O=C1Nc2ccc(F)cc2C12Nc1cc(Cl)ccc1S2 (stereo not given),40%,67.7%,97.5%,106%,60.3%,99.5%,90.5%,
CCOC(=O)c1csc(NC(=O)COc2cccc(/C=C3\Oc4cc(OC)ccc4C3=O)c2)n1,68.9%,84.7%,90.5%,108%,81.1%,,83.9%,90.7%
CCCCCc1nc2c(c3c1CCCC3)CCCC2,71.9%,115%,99.7%,89.9%,66.9%,87.8%,88.3%,
CCN(CC)CCN1C(=O)c2c(c(C)c3c(oc4cc(O)ccc43)c2C)C1=O,89.5%,86.7%,72.9%,-50.2% (active),3.63% (active),92%,-80.1% (active),
Cc1ccc(Cl)cc1NC(=O)c1cc2ccccc2cc1O,-12.1% (active),-15.6% (active),-7.31% (active),-1.12% (active),-21.5% (active),,-29.4% (active),-10.7% (active)
CC(C)C(NC(=O)C1(NC(=O)OCc2ccccc2)CCCC1)C(=O)O (stereo not given),103%,83.7%,109%,96.9%,105%,,111%,97.6%
COc1ccc(/C=C/c2c(C(=O)/C=C/c3ccc(F)cc3)c(C)nc3ccccc23)cc1,30.6%,67.5%,41%,15.7%,17%,34.6%,58.3%,
O=C1/C(=C\c2cccnc2)SC(=S)N1CCc1ccc(O)cc1,37.6%,72.2%,22.4%,44.4%,30.3%,72.1%,-3.09% (active),
CCN(CCNc1ccc(C)c2sc3ccccc3c(=O)c12)CC(C)(C)O,80.7%,93.4%,79%,73.6%,81.8%,,48.3%,60%
O=C1Nc2ccccc2/C1=C/c1cn(C(=O)c2c(Cl)cccc2Cl)c2ccccc12,47.7%,51.7%,85.7%,45.5%,22.9%,,54.8%,26.1%
CCN(CC)CCCNc1ccc(Nc2ccc(OC)cc2)cc1,118%,59%,82.7%,49.7%,110%,,85.3%,82.2%
COc1ccc(-c2cc(-c3cc(OC)c(OC)c(OC)c3)c(C#N)c(N3CCOCC3)n2)cc1O,78.3%,48.3%,28.3%,23.1%,36.2%,,17.4%,49.1%
OC(c1cccc(-n2ccc(C(F)(F)F)n2)c1)c1cnccc1NC1CCCCCC1 (stereo not given),22.6%,82.5%,-77.4% (active),-86.4% (active),-14.4% (active),-88.8% (active),-47.1% (active),
COc1cc2c(cc1-c1c(C)noc1C)ncc1nc(C3CCCCC3)n(C3CCC(OC(F)F)CC3)c12 (stereo not given),-0.67% (active),51.5%,41.6%,58.3%,15.1%,42.7%,39.2%,
OC(COc1ccccc1Cl)COc1ccccc1Cl,97.1%,86.6%,94.8%,97.9%,94.8%,,99.2%,90.9%
c1c[nH]c(CNC2CCCCC2)c1,105%,105%,115%,102%,103%,109%,98.2%,
O=C1CCC2=C3C4CCCCC4C(=O)C4CCCC(OC2C1)C34 (stereo not given),46.4%,7.09% (active),-68% (active),4.34% (active),12.8%,,-2.73% (active),-7.43% (active)
COc1ccc(-c2c(N)n[nH]c2-c2ccc(Cl)cc2O)cc1OC,91.2%,105%,69.7%,102%,86%,,83%,90.1%

SMILES,growth [1],growth [2],growth [3],growth [4],growth [5],growth [6],growth [7],growth [8]
COc1cc(C2CC(c3ccc(Nc4ccnc5cc(Cl)ccc45)cc3)=NN2C=O)cc(OC)c1OC (stereo not given),83.2%,37%,30.5%,84%,46.3%,,68%,13.5%
COc1cc(N2C(=O)c3nccnc3C2=O)cc(OC)c1OC,96.9%,95.2%,107%,104%,95.7%,,110%,103%
NC(=N\N=C/c1cccc([N+](=O)[O-])c1)/C(N)=N\N=C/c1cccc([N+](=O)[O-])c1,4.8% (active),-14.9% (active),73.2%,38.9%,12.9%,102%,54.2%,
Cc1cc(NCCCCNc2ccnc3cc(Cl)ccc23)nc(Nc2ccc(C(=O)N3CCCCC3)cc2)n1,-23.5% (active),92.9%,-84.3% (active),-70.2% (active),-49.1% (active),-37.5% (active),25.8%,
Cc1c(C(=O)N[C@@H](Cc2ccccc2)C(=O)C(=O)NCCc2ccccc2)[nH]c2ccccc2c1=O,101%,124%,101%,105%,92.3%,100%,103%,
CC1=C(SCCC(=O)OC(C[Se]C2=C(C)C(=O)c3ccccc3C2=O)C(=O)NCCCCCC(=O)OCc2ccccc2)C(=O)c2ccccc2C1=O (stereo not given),49.9%,67.3%,25.1%,45.7%,28.2%,32%,19.8%,
CC/C=C\C/C=C\C[C@H](O)C/C=C1/C(=O)C=C[C@@H]1C/C=C\CCCC(=O)O,14.2%,-29.3% (active),10.1%,21.4%,23.6%,-22% (active),6.23% (active),
CCOc1ccccc1-c1cc(-c2cccs2)c(C#N)c(=O)[nH]1,26.7%,85.6%,31.2%,80.9%,37.1%,92.2%,83.9%,
COc1ccc2c(c1)C(=O)/C(=C/c1cccc(OCC(=O)Nc3nc(C)c(C)s3)c1)O2,-6.43% (active),-81.9% (active),15.3%,-76.9% (active),40.5%,,9.4% (active),-96.5% (active)
COc1ccc2c(c1)CCCN2c1c2ccccc2nc2ccccc12,51.1%,7.21% (active),-17.9% (active),24.7%,20.8%,-9.75% (active),5.15% (active),
CC(C)(C)OC(=O)Nc1ccc2c(c1)C(NC(=O)Nc1cccc(C#N)c1)CC(C)(C)O2 (stereo not given),34.2%,29%,39.4%,48.7%,32.1%,,49.5%,30.7%
O=C(NC(CSSCC(NC(=O)c1ccccc1)C(=O)O)C(=O)O)c1ccccc1 (stereo not given),99.4%,91.1%,103%,103%,117%,,97.9%,98.9%
CN(Cc1cnc2nc(N)nc(N)c2n1)c1ccc(C(=O)N[C@@H](CCc2nn[nH]n2)c2nn[nH]n2)cc1,75.9%,53.2%,38.5%,20.1%,17%,52.6%,33%,
O=C1NC(=Nc2ccc(Cl)cc2)S/C1=C\c1cn(-c2ccccc2)nc1-c1ccccc1,47.4%,84.3%,90.1%,75.2%,69.1%,100%,97.5%,
Cc1ccc(C(=NN=C(N)N)c2ccc(C)cc2)cc1,20.3%,-24.8% (active),-39% (active),28.4%,2.04% (active),,1.93% (active),2.81% (active)
COC(=O)c1ccc(C2Nc3ccc(S(=O)(=O)Nc4ccc(C)c(C)c4)cc3C3OCCC23)cc1 (stereo not given),51.1%,84.7%,94.7%,78.5%,43.1%,111%,78.1%,
COc1cccc(-c2nn(-c3ccccc3)cc2-c2ccnc(NCCNC(=O)Nc3ccc(Cl)c(Cl)c3)c2)c1,12.6%,-4.67% (active),-66.9% (active),18.3%,6.67% (active),-37.1% (active),-33.8% (active),
